A selection follows.
aSyn 5UTR act – Activators via SNCA 5'UTR binding, MLPCN; AID 1814; activity score, % (tested at 7.5 µM), hits read low; alpha-synuclein 5'UTR reporter, activators screen; hit rate 7.1% among 300,000; in the data active = activity score below about -60%
Active calls of the source: *.

SMILES	aSyn 5UTR act
Nc1c(C(=O)Nc2ccc(F)cc2)sc(=S)n1-c1ccccc1F	-84*
COc1ccc(NC(=O)COc2ccc(/C=N/n3c(C)nnc3C)cc2OC)cc1	-91*
Cc1ccc(-c2nc(NCc3ccco3)n(C(=O)c3ccco3)n2)cc1	-143*
O=c1c(-c2nc3ccccc3s2)cccn1Cc1ccc(Cl)cc1	-111*
O=[N+]([O-])c1ccccc1N/N=C/c1cc2ccccc2nc1Cl	-206*
Cc1nc(-c2ccc3c(c2)OCCCO3)cs1	-100*
O=C(CCl)Nc1ccccc1Sc1ccc(Cl)cc1	93
Cc1ccc(C(=O)Sc2cccccc2=O)cc1	-109*
Cc1oc2c(c1C(=O)NCc1cccnc1)C(=O)c1ccccc1C2=O	107
Cn1c2ccccc2c(=O)c2cc(C#CC3(O)CCCCC3)ccc21	77
Cc1cc(OCc2cc(C(=O)NC(C)c3c(C)nn(C)c3C)no2)cc(C)c1Cl (stereo not given)	-114*
O=C1N/C(=C/c2ccsc2)C(=O)N1c1ccccc1	-96*
Brc1cc2c(cc1/C=N/Nc1nc3ccccc3s1)OCO2	-117*
Cc1ccc(C2=NNC(C(O)C(O)C(O)C(C)O)S2)cc1 (stereo not given)	-87*
CCN1CCN(Cc2ccccc2NC(=O)Nc2ccc(C)cc2)CC1	-170*
CC(C)(C)OC(=O)N/N=C\c1ccc(OC(=O)c2cccs2)cc1	-91*
O=C(CSc1ccc(F)cc1)NC1CCCCC1	-69*
O=C(CN1C(=O)c2ccccc2S1(=O)=O)c1ccc(OC(F)F)cc1	86
CC(C)(C)C(=O)Nc1ccc(N=Nc2ccccc2)cc1	79
CS(=O)(=O)c1ccccc1C(=O)Nc1ccc(-c2nc3ccccc3o2)cc1	-185*
Oc1cccc(/C=N/N2CCN(c3ccccn3)CC2)c1	-76*
O=C(O)c1cccc(NC2=C(Cl)C(=O)c3ccccc3C2=O)c1	-191*
CC(=O)Nc1ccc(Nc2nc(-c3c(C)nc4ccccn34)cs2)cc1	87
O=C(CSc1ccc(Cl)cc1)N1CCOCC1	-69*
COc1ccc(/C=N/Nc2ccccn2)c(OC)c1OC	-92*
SMILES	aSyn 5UTR act
CCCc1nc2oc3c(NCCCN(C)C)ncnc3c2c2c1CCCC2	108
CN(C(=O)c1cccc(COc2ccc(Cl)cc2Cl)c1)c1ccccc1	-120*
CC(C)(C)C1CCc2onc(C(=O)Nc3cccc(O)c3)c2C1 (stereo not given)	-92*
Nc1ccc(SCc2nc3cccc4c3n2CCC4)cc1	-99*
COC(=O)c1ccc(/C=C/C(=O)c2cccc(OC)c2)cc1	-71*
COc1cccc(OCc2cc(C(=O)NCc3ccc4c(c3)OCO4)no2)c1	-71*
CCN(c1ccccc1)S(=O)(=O)c1ccc(C(=O)Nc2nnc(C3CC3)o2)cc1	71
N#Cc1ccccc1NC(=O)COC(=O)c1ccc2c(c1)OCCO2	-130*
N#CC(=C1CCCC1)c1nc(-c2ccccc2)cs1	-187*
NC(=O)c1c(NC(=O)c2ccccc2F)sc2c1CCCC2	-170*
COc1ccc(NC(=O)CCSc2ccc(F)cc2)cc1	-93*
CCCCNC(=S)NNC(=O)c1csc(C)c1	-63*
Cc1cc(C)nc(Nc2n[nH]c(-c3ccccc3C)n2)n1	-136*
N/C(=N\OC(=O)N1CCOCC1)c1ccccc1	-64*
COc1cccc(Nc2cc(C)c3ccccc3n2)c1	-63*
COCCNC(=O)c1ccc2c3n(nc2c1)-c1ccc(Cl)cc1CO3	-164*
Cc1cc(C)c2c(CN3CCC(C)CC3)cc(=O)oc2c1	-157*
COc1ccc2[nH]c(=O)c(CNc3ccccc3C)cc2c1	-94*
O=C(/C=C/c1ccc(OC(F)F)cc1)Nc1cccc(S(=O)(=O)NC2=NCCCCC2)c1	-72*
CCC(C)C(=O)N1CCCC(c2nc(-c3cccs3)no2)C1 (stereo not given)	-126*
N/C(=N\OC(=O)Nc1ccccc1)c1ncc(C(F)(F)F)cc1Cl	-115*
S=c1[nH]nc(-c2ccco2)n1/N=C/C(Cl)=C/c1ccccc1	-172*
O=C1c2ccccc2S(=O)(=O)N1CC1CC(c2ccccc2)=NO1 (stereo not given)	-144*
O=C(N/N=C1/CC2C=CCC12)c1ccc(Br)o1 (stereo not given)	-83*
CC(=Nc1ccc(C)c(C)c1)C1=C(O)CSC1=O	-122*
SMILES	aSyn 5UTR act
Cc1c(C(=O)N2c3ccccc3CC2C)oc2ccccc12 (stereo not given)	-76*
Cc1cc(N/C=C/C(=O)c2cccs2)ccc1F	-250*
C=C(C)COc1ccc(-c2[nH]ncc2-c2ccc(Br)cc2)c(O)c1	91
O=C(Nc1ccc(C2CC2(Cl)Cl)cc1)c1ccccc1Br (stereo not given)	-73*
O=[N+]([O-])c1ccc(N/N=C/c2ccccc2)c(F)c1	-151*
COc1cc(C=O)c(Br)cc1OCc1ccc(C)cc1	-204*
CCc1noc(C)c1C(=O)Nc1nc(-c2cccs2)cs1	-66*
Cc1nc2ccccc2c(=O)n1NC(=O)/C=C/c1ccccc1Cl	-138*
O=[N+]([O-])c1ccc(/C=C/c2ccncc2)cc1	-71*
O=C(Nc1ccccc1)OC1CC2CC1C1CCCC21 (stereo not given)	-141*
Cc1ccc(C(=O)NCCc2c[nH]c3ccccc23)c(C)c1	-104*
O=C(N/N=C1/CC2C=CCC12)c1cccs1 (stereo not given)	-75*
COc1cc(/C=C2\CCC/C(=C\c3ccc(O)c(OC)c3)C2=O)ccc1O	-394*
COc1ccc(C(=O)Nc2nc(C)c(C)s2)cc1OC	-142*
COC(=O)c1ccc(N=Cc2c(C(F)(F)F)[nH][nH]c2=O)cc1	-135*
Cc1nc(SCC(=O)Nc2ccc3c(c2)OCO3)c(C#N)c2c1CCCC2	-140*
O=C(Nc1ccc(Cl)cc1)c1ccc2nsnc2c1	-202*
COc1cc(/C=C2\COC/C(=C\c3cc(OC)c(OC)c(OC)c3)C2=O)cc(OC)c1OC	103
O=C(OCc1ccccc1)c1ccc2c(c1)-c1ccccc1C2=O	-194*
N/C(Cc1ccc(Cl)cc1Cl)=N\OC(=O)c1ccccc1F	-72*
O=C(NCCc1ccccc1)C1=COCCO1	-129*
COc1ccc(/C=C/C(=O)c2cc(F)ccc2OC(=O)c2ccccc2OC)cc1OC	68
CCOc1ccc2c(c1)C(C)=CC(C)(C)N2S(=O)(=O)c1ccc(NC(C)=O)cc1	70
COc1cc(SC)ccc1C(=O)Nc1ccc2c(c1)OCO2	-69*
Cc1ccc(NC(=O)OCc2cccs2)cc1	-191*
SMILES	aSyn 5UTR act
O=C(Nc1nc2ccc(Cl)cc2s1)C1CC1	-150*
CCCSc1nnc(-c2ccccc2N)c(=O)[nH]1	-70*
C/C(CC(=O)Nc1cc(C)cc(C)c1)=N\NC(=O)c1ccccn1	-165*
COC(=O)c1cccc(NC(=O)C2COc3ccccc3O2)c1 (stereo not given)	-137*
O=C(Nc1cccc(O)c1)c1c(O)c2ccccc2[nH]c1=O	-92*
O=C(NCc1ccco1)c1cc(-c2ccc3c(c2)OCO3)on1	-97*
Cc1ccccc1NC(=O)C1Cc2ccccc2CN1C(=O)c1ccco1 (stereo not given)	-132*
CCn1cnc2cc(NCc3nc4ccccc4n3C)ccc21	-108*
Cc1ccc(C(=O)NCCc2csc(-c3cccnc3)n2)cc1	-77*
O=C(/C=C/c1ccccc1)Nc1cccnc1Cl	-84*
CC(C)CCOc1ccc(C(=O)NCCC(=O)N2CCOCC2)cc1	-82*
O=[N+]([O-])c1ccc(Cl)c(S(=O)(=O)Nc2cccc(-c3ccc(N4CCOCC4)nn3)c2)c1	-108*
N=C1SCC(=O)N1c1nc(-c2ccccc2)cs1	-159*
Fc1ccccc1N1CCN(c2cnc3ccccc3n2)CC1	-70*
CCOC(=O)c1cc2c(=O)c3cc(C)ccc3oc2nc1C	-114*
O=C(NC1CCN(Cc2ccccc2)CC1)c1ccc(Cn2c(=S)[nH]c3ccc(N4CCOCC4)cc3c2=O)cc1	-92*
NS(=O)(=O)c1cccc(NC(=O)c2cc3ccccc3o2)c1	-71*
COc1cccc(C(=O)/C=C/Nc2cc(C)ccc2O)c1	-261*
